How the values were obtained:
[1] = biological target: T1, Aurora kinase A (Homo sapiens) (UniProt O14965); conditions: at 1 µM;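 note: values are mean percent inhibition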
T1 sequence (whole entry): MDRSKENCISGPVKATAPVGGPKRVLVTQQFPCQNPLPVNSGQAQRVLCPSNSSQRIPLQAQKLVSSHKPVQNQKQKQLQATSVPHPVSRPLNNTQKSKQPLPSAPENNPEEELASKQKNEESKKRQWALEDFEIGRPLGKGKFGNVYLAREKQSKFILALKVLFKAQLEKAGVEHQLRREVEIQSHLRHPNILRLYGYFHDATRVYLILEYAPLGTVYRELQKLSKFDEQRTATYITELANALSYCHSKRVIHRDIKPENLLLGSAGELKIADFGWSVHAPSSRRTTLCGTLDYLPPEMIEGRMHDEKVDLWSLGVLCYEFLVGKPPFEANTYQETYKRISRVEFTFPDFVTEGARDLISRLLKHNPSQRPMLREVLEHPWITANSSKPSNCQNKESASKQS

[2] = biological target: Aurora kinase B (Homo sapiens) (UniProt Q96GD4); conditions: at 0.1 µM
[3] = biological target: Aurora kinase B (Homo sapiens) (UniProt Q96GD4); conditions: at 1 µM
[4] = biological target: T2, Aurora kinase C (Homo sapiens) (UniProt Q9UQB9); conditions: at 0.1 µM
T2 sequence (whole entry): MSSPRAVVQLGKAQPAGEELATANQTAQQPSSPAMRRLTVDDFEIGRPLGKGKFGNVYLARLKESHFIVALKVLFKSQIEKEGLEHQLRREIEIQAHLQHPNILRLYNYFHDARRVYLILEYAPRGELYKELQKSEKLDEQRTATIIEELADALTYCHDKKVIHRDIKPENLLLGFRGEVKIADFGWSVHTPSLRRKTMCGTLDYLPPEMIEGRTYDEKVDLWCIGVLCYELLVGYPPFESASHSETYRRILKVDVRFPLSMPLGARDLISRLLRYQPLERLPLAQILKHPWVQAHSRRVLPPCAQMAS

[5] = biological target: T2, Aurora kinase C (Homo sapiens); conditions: at 1 µM
[6] = biological target: Serine/threonine-protein kinase 10 (Homo sapiens) (UniProt O94804); conditions: at 0.1 µM
[7] = biological target: Serine/threonine-protein kinase 10 (Homo sapiens) (UniProt O94804); conditions: at 1 µM
[8] = biological target: T3, Mitogen-activated protein kinase kinase kinase kinase 2 (Homo sapiens) (UniProt Q12851); conditions: at 0.1 µM
T3 sequence (whole entry): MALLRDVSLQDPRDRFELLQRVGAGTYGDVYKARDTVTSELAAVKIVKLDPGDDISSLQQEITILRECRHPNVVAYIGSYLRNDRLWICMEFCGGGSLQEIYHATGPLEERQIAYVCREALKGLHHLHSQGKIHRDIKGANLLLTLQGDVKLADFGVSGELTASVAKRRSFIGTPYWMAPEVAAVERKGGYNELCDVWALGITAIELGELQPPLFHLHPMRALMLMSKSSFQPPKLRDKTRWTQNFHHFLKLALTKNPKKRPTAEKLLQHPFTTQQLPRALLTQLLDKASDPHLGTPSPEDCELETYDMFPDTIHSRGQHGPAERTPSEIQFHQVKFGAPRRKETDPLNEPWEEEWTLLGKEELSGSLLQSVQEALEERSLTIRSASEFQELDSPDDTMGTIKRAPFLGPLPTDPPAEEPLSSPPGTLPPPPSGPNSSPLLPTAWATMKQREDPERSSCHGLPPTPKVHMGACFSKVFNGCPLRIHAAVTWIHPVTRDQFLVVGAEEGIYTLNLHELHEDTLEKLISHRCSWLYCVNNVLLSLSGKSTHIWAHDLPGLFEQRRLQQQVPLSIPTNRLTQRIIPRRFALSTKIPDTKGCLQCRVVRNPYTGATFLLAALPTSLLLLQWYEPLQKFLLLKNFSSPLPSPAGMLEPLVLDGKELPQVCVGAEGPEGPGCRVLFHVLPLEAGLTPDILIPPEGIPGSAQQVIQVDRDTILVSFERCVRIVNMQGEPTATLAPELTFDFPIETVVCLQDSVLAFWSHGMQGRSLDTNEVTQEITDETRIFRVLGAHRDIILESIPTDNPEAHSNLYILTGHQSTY

[9] = biological target: T3, Mitogen-activated protein kinase kinase kinase kinase 2 (Homo sapiens); conditions: at 1 µM
[10] = biological target: Mitogen-activated protein kinase kinase kinase kinase 4 (Homo sapiens) (UniProt O95819); conditions: at 0.1 µM
[11] = biological target: Mitogen-activated protein kinase kinase kinase kinase 4 (Homo sapiens) (UniProt O95819); conditions: at 1 µM
[12] = biological target: Dual specificity mitogen-activated protein kinase kinase 1 (Homo sapiens) (UniProt Q02750); conditions: at 0.1 µM
[13] = biological target: Dual specificity mitogen-activated protein kinase kinase 1 (Homo sapiens) (UniProt Q02750); conditions: at 1 µM
[14] = biological target: Misshapen-like kinase 1 (Homo sapiens) (UniProt Q8N4C8); conditions: at 0.1 µM
[15] = biological target: Misshapen-like kinase 1 (Homo sapiens) (UniProt Q8N4C8); conditions: at 1 µM
[16] = biological target: T4, Serine/threonine-protein kinase 4 (Homo sapiens) (UniProt Q13043); conditions: at 0.1 µM
T4 sequence (whole entry): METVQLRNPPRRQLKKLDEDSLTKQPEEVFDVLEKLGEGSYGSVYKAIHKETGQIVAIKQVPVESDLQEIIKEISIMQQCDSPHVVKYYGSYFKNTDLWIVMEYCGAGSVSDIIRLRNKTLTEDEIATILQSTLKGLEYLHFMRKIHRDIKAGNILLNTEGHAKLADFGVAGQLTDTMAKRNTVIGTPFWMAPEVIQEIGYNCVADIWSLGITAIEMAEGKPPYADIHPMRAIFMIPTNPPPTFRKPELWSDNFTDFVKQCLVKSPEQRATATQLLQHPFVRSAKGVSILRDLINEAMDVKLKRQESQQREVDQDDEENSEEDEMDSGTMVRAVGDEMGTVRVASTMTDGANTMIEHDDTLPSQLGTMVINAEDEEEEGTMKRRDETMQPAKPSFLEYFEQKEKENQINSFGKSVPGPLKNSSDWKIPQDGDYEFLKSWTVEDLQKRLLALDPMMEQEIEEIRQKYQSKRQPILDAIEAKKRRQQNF

[17] = biological target: T4, Serine/threonine-protein kinase 4 (Homo sapiens); conditions: at 1 µM
[18] = biological target: T5, Serine/threonine-protein kinase 3 (Homo sapiens) (UniProt Q13188); conditions: at 0.1 µM
T5 sequence (whole entry): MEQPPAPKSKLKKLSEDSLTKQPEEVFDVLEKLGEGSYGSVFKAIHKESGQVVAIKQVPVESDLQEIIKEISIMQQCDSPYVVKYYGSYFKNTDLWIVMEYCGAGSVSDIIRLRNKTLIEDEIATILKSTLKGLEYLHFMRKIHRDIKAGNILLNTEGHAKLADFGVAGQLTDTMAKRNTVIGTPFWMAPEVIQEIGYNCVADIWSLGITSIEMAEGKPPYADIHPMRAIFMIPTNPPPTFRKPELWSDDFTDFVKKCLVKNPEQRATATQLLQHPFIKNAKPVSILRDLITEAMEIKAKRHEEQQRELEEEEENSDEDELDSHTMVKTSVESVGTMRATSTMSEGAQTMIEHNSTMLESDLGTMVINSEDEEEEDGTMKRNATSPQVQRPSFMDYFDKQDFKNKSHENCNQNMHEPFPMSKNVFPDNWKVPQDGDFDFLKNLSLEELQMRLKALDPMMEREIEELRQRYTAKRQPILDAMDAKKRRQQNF

[19] = biological target: T5, Serine/threonine-protein kinase 3 (Homo sapiens); conditions: at 1 µM
[20] = biological target: Serine/threonine-protein kinase 26 (Homo sapiens) (UniProt Q9P289); conditions: at 0.1 µM
Serine/threonine-protein kinase 26 (Homo sapiens), sequence (Q9P289 2-416 limits assumed): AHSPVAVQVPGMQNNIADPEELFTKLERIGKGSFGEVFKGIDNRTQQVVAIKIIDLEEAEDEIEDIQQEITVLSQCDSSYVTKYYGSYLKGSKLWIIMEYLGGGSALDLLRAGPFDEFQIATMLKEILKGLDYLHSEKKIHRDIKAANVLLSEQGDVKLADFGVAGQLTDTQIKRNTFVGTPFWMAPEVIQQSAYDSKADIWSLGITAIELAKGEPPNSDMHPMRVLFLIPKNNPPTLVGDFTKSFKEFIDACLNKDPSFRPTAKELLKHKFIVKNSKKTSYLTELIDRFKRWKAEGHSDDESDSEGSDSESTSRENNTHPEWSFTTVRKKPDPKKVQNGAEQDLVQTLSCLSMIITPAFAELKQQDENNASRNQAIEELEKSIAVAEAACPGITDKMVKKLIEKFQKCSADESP

Misshapen-like kinase 1 (Homo sapiens), sequence (Q8N4C8 whole entry, looked up): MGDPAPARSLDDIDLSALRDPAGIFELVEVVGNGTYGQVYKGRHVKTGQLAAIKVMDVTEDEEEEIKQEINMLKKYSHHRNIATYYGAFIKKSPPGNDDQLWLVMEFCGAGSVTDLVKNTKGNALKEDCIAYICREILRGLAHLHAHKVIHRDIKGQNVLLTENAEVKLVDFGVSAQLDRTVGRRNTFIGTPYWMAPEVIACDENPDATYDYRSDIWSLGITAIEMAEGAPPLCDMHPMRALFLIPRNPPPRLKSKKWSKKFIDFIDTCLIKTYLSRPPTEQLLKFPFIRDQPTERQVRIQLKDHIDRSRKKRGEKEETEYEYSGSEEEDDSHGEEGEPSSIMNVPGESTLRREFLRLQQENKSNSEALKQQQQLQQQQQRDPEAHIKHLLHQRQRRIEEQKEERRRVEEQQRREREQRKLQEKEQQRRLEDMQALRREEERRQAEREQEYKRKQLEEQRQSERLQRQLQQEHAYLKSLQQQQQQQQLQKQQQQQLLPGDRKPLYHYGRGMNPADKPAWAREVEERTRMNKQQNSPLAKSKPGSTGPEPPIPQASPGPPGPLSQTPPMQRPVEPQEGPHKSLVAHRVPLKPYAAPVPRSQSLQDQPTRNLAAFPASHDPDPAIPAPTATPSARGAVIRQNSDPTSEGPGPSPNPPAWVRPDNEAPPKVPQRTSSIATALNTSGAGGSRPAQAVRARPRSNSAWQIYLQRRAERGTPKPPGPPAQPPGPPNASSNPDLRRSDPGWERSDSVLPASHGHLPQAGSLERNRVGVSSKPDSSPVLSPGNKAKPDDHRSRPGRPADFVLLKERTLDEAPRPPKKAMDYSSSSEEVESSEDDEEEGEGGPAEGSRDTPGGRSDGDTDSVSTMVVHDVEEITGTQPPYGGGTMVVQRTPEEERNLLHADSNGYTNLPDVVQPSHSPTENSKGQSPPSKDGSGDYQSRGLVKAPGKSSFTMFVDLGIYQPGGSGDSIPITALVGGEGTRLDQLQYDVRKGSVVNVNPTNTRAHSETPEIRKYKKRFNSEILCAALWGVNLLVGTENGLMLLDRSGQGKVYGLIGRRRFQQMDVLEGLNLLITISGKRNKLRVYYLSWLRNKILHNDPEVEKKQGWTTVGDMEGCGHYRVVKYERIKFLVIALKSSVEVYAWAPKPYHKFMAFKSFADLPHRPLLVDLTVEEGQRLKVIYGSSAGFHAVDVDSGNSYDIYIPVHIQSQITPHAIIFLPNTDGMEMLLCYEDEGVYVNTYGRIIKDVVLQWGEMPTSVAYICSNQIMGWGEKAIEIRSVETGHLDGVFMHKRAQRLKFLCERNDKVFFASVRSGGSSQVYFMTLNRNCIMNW
Mitogen-activated protein kinase kinase kinase kinase 4 (Homo sapiens), sequence (O95819 2-1239 limits assumed): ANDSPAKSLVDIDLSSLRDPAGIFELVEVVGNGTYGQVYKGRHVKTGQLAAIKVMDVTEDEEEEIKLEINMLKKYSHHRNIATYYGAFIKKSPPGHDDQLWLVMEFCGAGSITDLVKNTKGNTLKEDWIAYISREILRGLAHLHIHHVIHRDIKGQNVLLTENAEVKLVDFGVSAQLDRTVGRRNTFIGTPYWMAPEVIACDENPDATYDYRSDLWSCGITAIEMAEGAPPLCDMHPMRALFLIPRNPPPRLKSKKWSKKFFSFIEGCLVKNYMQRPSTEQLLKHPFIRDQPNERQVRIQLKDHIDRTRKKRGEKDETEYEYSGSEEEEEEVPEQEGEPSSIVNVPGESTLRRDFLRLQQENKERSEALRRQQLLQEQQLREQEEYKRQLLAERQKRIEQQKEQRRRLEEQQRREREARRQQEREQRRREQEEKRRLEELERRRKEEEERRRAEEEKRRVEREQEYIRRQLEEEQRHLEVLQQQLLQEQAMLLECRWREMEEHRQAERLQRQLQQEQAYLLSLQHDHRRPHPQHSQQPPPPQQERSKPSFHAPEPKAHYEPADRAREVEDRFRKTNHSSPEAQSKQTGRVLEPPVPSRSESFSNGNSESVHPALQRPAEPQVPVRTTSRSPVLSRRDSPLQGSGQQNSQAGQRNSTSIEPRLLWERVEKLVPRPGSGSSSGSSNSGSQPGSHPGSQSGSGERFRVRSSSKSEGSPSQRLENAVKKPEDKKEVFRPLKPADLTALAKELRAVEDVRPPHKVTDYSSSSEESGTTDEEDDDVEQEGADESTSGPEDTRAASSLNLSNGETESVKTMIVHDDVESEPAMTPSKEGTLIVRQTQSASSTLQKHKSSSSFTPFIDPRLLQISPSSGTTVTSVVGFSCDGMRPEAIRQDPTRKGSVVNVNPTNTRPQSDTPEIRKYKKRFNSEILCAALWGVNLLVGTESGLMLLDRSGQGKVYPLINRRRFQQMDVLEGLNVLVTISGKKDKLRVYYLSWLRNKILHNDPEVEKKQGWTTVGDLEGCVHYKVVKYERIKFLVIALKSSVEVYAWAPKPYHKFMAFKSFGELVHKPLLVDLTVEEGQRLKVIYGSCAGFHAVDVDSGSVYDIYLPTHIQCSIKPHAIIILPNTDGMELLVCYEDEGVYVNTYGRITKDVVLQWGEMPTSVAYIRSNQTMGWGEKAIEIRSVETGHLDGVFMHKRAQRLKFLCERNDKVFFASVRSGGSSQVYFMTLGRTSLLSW
Dual specificity mitogen-activated protein kinase kinase 1 (Homo sapiens), sequence (Q02750 whole entry): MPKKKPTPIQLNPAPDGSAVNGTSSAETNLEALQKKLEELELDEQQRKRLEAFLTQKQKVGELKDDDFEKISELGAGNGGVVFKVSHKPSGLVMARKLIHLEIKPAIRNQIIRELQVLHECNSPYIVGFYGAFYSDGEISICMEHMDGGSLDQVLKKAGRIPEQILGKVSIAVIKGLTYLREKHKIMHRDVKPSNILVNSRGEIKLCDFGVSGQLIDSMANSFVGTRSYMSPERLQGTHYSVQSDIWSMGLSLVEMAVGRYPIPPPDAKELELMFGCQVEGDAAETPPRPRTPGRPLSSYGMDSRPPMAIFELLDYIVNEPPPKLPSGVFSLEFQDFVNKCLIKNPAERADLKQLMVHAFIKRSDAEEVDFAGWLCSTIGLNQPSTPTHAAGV
Aurora kinase B (Homo sapiens), sequence (Q96GD4 whole entry): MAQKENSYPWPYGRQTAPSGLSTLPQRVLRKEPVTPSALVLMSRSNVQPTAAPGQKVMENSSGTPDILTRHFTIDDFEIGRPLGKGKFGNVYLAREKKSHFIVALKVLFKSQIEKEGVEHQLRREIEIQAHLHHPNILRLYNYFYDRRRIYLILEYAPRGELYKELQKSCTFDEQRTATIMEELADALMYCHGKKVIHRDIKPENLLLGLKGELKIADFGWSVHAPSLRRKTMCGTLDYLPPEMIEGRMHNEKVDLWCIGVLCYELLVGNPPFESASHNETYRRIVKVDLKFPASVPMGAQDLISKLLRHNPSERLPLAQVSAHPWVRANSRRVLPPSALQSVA
Serine/threonine-protein kinase 10 (Homo sapiens), sequence (O94804 whole entry, looked up): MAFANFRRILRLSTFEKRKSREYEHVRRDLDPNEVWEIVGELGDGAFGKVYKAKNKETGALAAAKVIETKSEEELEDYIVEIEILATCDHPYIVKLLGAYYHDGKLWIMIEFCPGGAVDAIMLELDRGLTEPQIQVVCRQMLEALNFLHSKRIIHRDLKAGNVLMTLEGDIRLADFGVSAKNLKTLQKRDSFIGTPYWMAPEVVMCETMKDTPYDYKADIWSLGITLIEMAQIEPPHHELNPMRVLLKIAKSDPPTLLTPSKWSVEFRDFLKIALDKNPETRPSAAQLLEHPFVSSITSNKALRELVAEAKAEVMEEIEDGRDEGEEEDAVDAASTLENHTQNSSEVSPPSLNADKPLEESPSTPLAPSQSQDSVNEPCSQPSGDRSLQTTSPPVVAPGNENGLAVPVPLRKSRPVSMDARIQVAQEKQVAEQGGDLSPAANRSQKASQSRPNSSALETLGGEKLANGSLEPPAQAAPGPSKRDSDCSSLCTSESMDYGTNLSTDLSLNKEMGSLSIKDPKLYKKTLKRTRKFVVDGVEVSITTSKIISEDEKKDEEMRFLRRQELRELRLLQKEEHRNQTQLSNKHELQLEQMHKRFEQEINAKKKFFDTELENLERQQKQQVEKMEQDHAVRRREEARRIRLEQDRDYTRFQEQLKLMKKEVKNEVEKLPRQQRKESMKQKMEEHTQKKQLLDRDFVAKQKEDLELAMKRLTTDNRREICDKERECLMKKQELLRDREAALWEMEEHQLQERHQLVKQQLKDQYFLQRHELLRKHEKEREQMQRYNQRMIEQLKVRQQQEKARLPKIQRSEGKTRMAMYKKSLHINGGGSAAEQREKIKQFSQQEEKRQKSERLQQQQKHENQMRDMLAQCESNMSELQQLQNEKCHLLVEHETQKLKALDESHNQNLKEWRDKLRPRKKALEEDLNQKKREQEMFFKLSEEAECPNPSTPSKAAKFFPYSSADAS

Row | SMILES | inhibition [1] | inhibition [2] | inhibition [3] | inhibition [4] | inhibition [5] | inhibition [6] | inhibition [7] | inhibition [8] | inhibition [9] | inhibition [10] | inhibition [11] | inhibition [12] | inhibition [13] | inhibition [14] | inhibition [15] | inhibition [16] | inhibition [17] | inhibition [18] | inhibition [19] | inhibition [20]
1 | COc1cc(C=NNc2ncnc3c2cnn3Cc2ccccc2)ccc1O | 25.6% | 2.52% | 34.4% | 1.25% | 10.6% | -4.65% | 5.71% | 0.89% | 4.63% | -1.52% | 7.51% | -3.29% | -4.65% | -2.43% | 5.48% | -3.73% | -2.3% | -4.05% | -0.82% | 1.58%
2 | Nc1nonc1-c1nc2cnccc2n1C1CCCCC1 | 5.79% | 0.62% | 7.52% | -0.66% | 5.22% | 0.39% | 18.4% | 3.87% | 20.4% | 6.25% | 46.2% | 0.13% | 7.67% | 2.02% | 31.4% | 0.54% | 18.5% | -0.2% | 13.8% | 0.77%
3 | COc1cc2c(cc1Nc1nc(Nc3ccsc3C(N)=O)c3cc[nH]c3n1)N(C(=O)CN(C)C)CCC2 | – | 0.75% | 2.92% | 1.46% | 2.53% | 11.4% | 17.4% | 1.63% | 11.8% | 9.31% | 14.9% | -3.96% | -5.54% | 13.3% | 17% | 1.72% | 8.27% | – | – | 1.14%
4 | NS(=O)(=O)c1ccc(-c2ccc3c(NC(=O)C4CC4)n[nH]c3c2)cc1 | 15.3% | 3.22% | 0.63% | 1.15% | 14.4% | 4.04% | 5.59% | -0.26% | 2.11% | 3.77% | 5.23% | 1.7% | 2% | 3.12% | 4.48% | 3.07% | 5.91% | 4.35% | 5.17% | 0.02%
5 | NS(=O)(=O)c1ccc(N/C=C2\C(=O)Nc3ccc4ncsc4c32)cc1 | 80.2% | 19.6% | 55.2% | 22.5% | 79.2% | 5.85% | 16.2% | 12.8% | 52.1% | 55.1% | 76.9% | 8.75% | 42.9% | 45.2% | 76.9% | 70.2% | 75.2% | 65.1% | 73.7% | 42.6%
6 | CCn1c(-c2nonc2N)nc2c(C#CCN)ncc(OCCCN)c21 | 5.16% | 4.99% | 6.36% | 3.54% | -8.09% | 4.42% | 11.3% | 3.61% | 4.55% | 1.78% | 6.77% | -2.28% | -2.9% | -0.45% | 11.5% | 2% | 5.35% | 2.31% | 6.61% | 1.82%
7 | COc1cccc(-n2ncc3c(N/N=C/c4ccncc4)ncnc32)c1 | 73.8% | 7.94% | 43.1% | 7.33% | 61.4% | 5.83% | 33.5% | 2.12% | 7.06% | 20.1% | 67.7% | 7.89% | 7.23% | 16.2% | 55.4% | 9.07% | 12.8% | 5.41% | 10.7% | 0.95%
8 | CCn1c(-c2nonc2N)nc2c(C#CC(C)(C)O)nc(O[C@@H](CN)c3ccccc3)cc21 | 5.65% | 0.38% | 6.56% | -0.63% | 1.38% | 1.16% | 19.8% | 4.66% | 24.8% | 2.87% | 20.4% | -0.01% | 6.28% | 2.21% | 11% | 3.02% | 15.9% | 1.12% | – | 1.22%
9 | Fc1ccc(-c2ncn(C3CCNCC3)c2-c2ccnc(Oc3ccccc3)n2)cc1 | -2.89% | -0.82% | 1.75% | -4.42% | -1.24% | 6.38% | 8.33% | 1.61% | 4.65% | 1.76% | 6.15% | 1.34% | 3.93% | 2.7% | 6.65% | 0.94% | 1.85% | 1.01% | 2.48% | -0.85%
10 | COc1cccc(COc2cc(-n3cnc4ccccc43)sc2C(N)=O)c1 | 2.21% | -1.57% | 1.15% | 1.58% | 3.73% | 4.63% | 39.4% | 1.4% | 7.04% | 1.37% | 18.5% | 0.36% | 0.58% | 3.1% | 16.3% | -1.11% | 2.62% | 0.35% | 1.4% | 1.25%
11 | CCn1c(-c2nonc2N)nc2c(C#CC(C)(C)O)ncc(OCC3CCNCC3)c21 | 3.09% | -0.07% | 0.45% | -3.33% | – | 3.91% | 13.6% | 1.42% | 1.95% | 4.98% | 17.6% | 5.08% | 4.1% | 5.98% | 13.3% | 8.62% | 16.3% | 8.69% | 14.7% | 0.23%
12 | CCn1c(-c2nonc2N)nc2c(C#CC(C)(C)O)ncc(OC[C@@H]3CCCN3)c21 | 1.08% | -1.36% | 0.87% | 1.23% | 1.45% | -0.11% | 5.64% | 2.41% | 3.31% | 0.39% | 2.54% | 1.6% | 0.19% | 0.63% | 0.93% | 0.46% | 2.14% | 0.87% | 2.41% | 0.78%
13 | NC(=O)c1sc(-n2cnc3cc(C(F)(F)F)ccc32)cc1OCc1ccccc1Br | 2.05% | -0.8% | 2.44% | 1.36% | 4.02% | 7.36% | 34.7% | 1.32% | 5.29% | 3.11% | 12.4% | 2.56% | 1.52% | 4.93% | 11.4% | 1.82% | 2.83% | 1.31% | 2.28% | 1.54%
14 | Cc1cc(-c2ccco2)cc(C)c1/C=C/c1cncc(-c2nn[nH]n2)c1 | 20% | 0% | 3.63% | -0.32% | 7.33% | 2.24% | 2.3% | 1.39% | 1.37% | 1.07% | -0.27% | 3.02% | 3.14% | 1.5% | 0.04% | 0.26% | 0.16% | -0.6% | 0.69% | 1.06%
